Reference: PubChem BioAssay AID1159580 (chemical genetic matrix, 2015)
The campaign covered roughly 5,500 compounds. About 2,000 (36%) were called active. Not shown: some 18% with an inconclusive outcome. Rule as the data show it: active = normalized growth mostly below about 0.91 (no sharp cut-off); inconclusive = no clear call, values can overlap the other calls; inactive = mostly above about 0.92. The list shows a part of the results.

Experiment: chemical genetic growth profiling, strain panel (AID 1159580);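 also: tested at 20 µM; growth read once vehicle control cultures reached saturation at 30 °C; 1 = growth at the plate median or of vehicle wells; lower values mean less growth of the strain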
Conditions: growth OD
[1] = S. cerevisiae deletion strains, locus YAL013W, strain DEP1, active compounds read low
[2] = S. cerevisiae deletion strains, locus YBR021W, strain FUR4, active compounds read low
[3] = S. cerevisiae deletion strains, locus YBR229C, strain ROT2, active compounds read low
[4] = S. cerevisiae deletion strains, locus YCL029C, strain bik1, active compounds read low
[5] = S. cerevisiae deletion strains, locus YDL035C, strain GPR1, active compounds read low
[6] = S. cerevisiae deletion strains, locus YDL074C, strain BRE1, active compounds read low
[7] = S. cerevisiae deletion strains, locus YDL101C, strain DUN1, active compounds read low
[8] = S. cerevisiae deletion strains, locus YDL134C, strain PPH21, active compounds read low
[9] = S. cerevisiae deletion strains, locus YDL185W, strain tfp1, active compounds read low
[10] = S. cerevisiae deletion strains, locus YDL192W, strain arf1, active compounds read low
[11] = S. cerevisiae deletion strains, locus YDR101C, strain arx1, active compounds read low
[12] = S. cerevisiae deletion strains, locus YDR150W, strain NUM1, active compounds read low
[13] = S. cerevisiae deletion strains, locus YDR162C, strain NBP2, active compounds read low
[14] = S. cerevisiae deletion strains, locus YDR318W, strain mcm21, active compounds read low
[15] = S. cerevisiae deletion strains, locus YDR388W, active compounds read low
[16] = S. cerevisiae deletion strains, locus YDR502C, strain sam2, active compounds read low
[17] = S. cerevisiae deletion strains, locus YEL061C, strain CIN8, active compounds read low
[18] = S. cerevisiae deletion strains, locus YER110C, active compounds read low
[19] = S. cerevisiae deletion strains, locus YER155C, strain BEM2, active compounds read low
[20] = S. cerevisiae deletion strains, locus YER167W, strain BCK2, active compounds read low
[21] = S. cerevisiae deletion strains, locus YGL078C, strain dbp3, active compounds read low
[22] = S. cerevisiae deletion strains, locus YGL086W, strain mad1, active compounds read low
[23] = S. cerevisiae deletion strains, locus YGL248W, strain PDE1, active compounds read low
[24] = S. cerevisiae deletion strains, locus YGR078C, strain PAC10, active compounds read low
[25] = S. cerevisiae deletion strains, locus YGR135W, strain pre9, active compounds read low
[26] = S. cerevisiae deletion strains, locus YGR229C, strain SMI1, active compounds read low
[27] = S. cerevisiae deletion strains, locus YGR252W, strain gcn5, active compounds read low
[28] = S. cerevisiae deletion strains, locus YHR030C, strain SLT2, active compounds read low
[29] = S. cerevisiae deletion strains, locus YHR079C, strain IRE1 (second series), active compounds read low
[30] = S. cerevisiae deletion strains, locus YHR094C, strain hxt1, active compounds read low
[31] = S. cerevisiae deletion strains, locus YHR129C, strain ARP1, active compounds read low
[32] = S. cerevisiae deletion strains, locus YHR200W, strain rpn10, active compounds read low
[33] = S. cerevisiae deletion strains, locus YIL066C, strain RNR3, active compounds read low
[34] = S. cerevisiae deletion strains, locus YIL073C, strain SPO22, active compounds read low
[35] = S. cerevisiae deletion strains, locus YIL125W, strain kgd1, active compounds read low
[36] = S. cerevisiae deletion strains, locus YIR030C, strain dcg1, active compounds read low
[37] = S. cerevisiae deletion strains, locus YJL095W, strain BCK1, active compounds read low
[38] = S. cerevisiae deletion strains, locus YJL134W, strain LCB3, active compounds read low
[39] = S. cerevisiae deletion strains, locus YJL168C, strain set2, active compounds read low
[40] = S. cerevisiae deletion strains, locus YJL187C, strain SWE1 (second series), active compounds read low
[41] = S. cerevisiae deletion strains, locus YJR043C, strain POL32, active compounds read low
[42] = S. cerevisiae deletion strains, locus YJR075W, strain HOC1, active compounds read low
[43] = S. cerevisiae deletion strains, locus YKL009W, strain mrt4, active compounds read low
[44] = S. cerevisiae deletion strains, locus YKL068W, active compounds read low
[45] = S. cerevisiae deletion strains, locus YKL085W, strain MDH1 (second series), active compounds read low
[46] = S. cerevisiae deletion strains, locus YKL085W, strain MDH1, active compounds read low
[47] = S. cerevisiae deletion strains, locus YKL190W, strain CNB1, active compounds read low
[48] = S. cerevisiae deletion strains, locus YKR001C, strain vps1, active compounds read low
[49] = S. cerevisiae deletion strains, locus YLR039C, strain RIC1, active compounds read low
[50] = S. cerevisiae deletion strains, locus YLR058C, strain SHM2, active compounds read low
[51] = S. cerevisiae deletion strains, locus YLR102C, strain apc9, active compounds read low
[52] = S. cerevisiae deletion strains, locus YLR262C, strain YPT6, active compounds read low
[53] = S. cerevisiae deletion strains, locus YLR268W, strain sec22, active compounds read low
[54] = S. cerevisiae deletion strains, locus YLR330W, strain CHS5, active compounds read low
[55] = S. cerevisiae deletion strains, locus YLR342W, strain FKS1 (second series), active compounds read low
[56] = S. cerevisiae deletion strains, locus YLR371W, strain rom2, active compounds read low
[57] = S. cerevisiae deletion strains, locus YLR418C, strain cdc73, active compounds read low
[58] = S. cerevisiae deletion strains, locus YML016C, strain PPZ1, active compounds read low
[59] = S. cerevisiae deletion strains, locus YML032C, strain rad52, active compounds read low
[60] = S. cerevisiae deletion strains, locus YML124C, strain tub3, active compounds read low
[61] = S. cerevisiae deletion strains, locus YMR078C, strain ctf18, active compounds read low
[62] = S. cerevisiae deletion strains, locus YMR223W, strain ubp8, active compounds read low
[63] = S. cerevisiae deletion strains, locus YMR263W, strain SAP30, active compounds read low
[64] = S. cerevisiae deletion strains, locus YMR307W, strain GAS1, active compounds read low
[65] = S. cerevisiae deletion strains, locus YNL067W, strain RPL9B, active compounds read low
[66] = S. cerevisiae deletion strains, locus YNL128W, strain TEP1, active compounds read low
[67] = S. cerevisiae deletion strains, locus YNL153C, strain GIM3, active compounds read low
[68] = S. cerevisiae deletion strains, locus YNL233W, strain BNI4, active compounds read low
[69] = S. cerevisiae deletion strains, locus YNL250W, strain rad50, active compounds read low
[70] = S. cerevisiae deletion strains, locus YNL271C, strain bni1, active compounds read low
[71] = S. cerevisiae deletion strains, locus YNL298W, strain CLA4, active compounds read low
[72] = S. cerevisiae deletion strains, locus YNL307C, strain MCK1, active compounds read low
[73] = S. cerevisiae deletion strains, locus YNL322C, strain KRE1, active compounds read low
[74] = S. cerevisiae deletion strains, locus YNR052C, strain pop2, active compounds read low
[75] = S. cerevisiae deletion strains, locus YOL006C, strain TOP1, active compounds read low
[76] = S. cerevisiae deletion strains, locus YOL012C, strain htz1
[77] = S. cerevisiae deletion strains, locus YOL147C, strain pex11, active compounds read low
[78] = S. cerevisiae deletion strains, locus YOR061W, strain CKA2, active compounds read low
[79] = S. cerevisiae deletion strains, locus YOR069W, strain VPS5, active compounds read low
[80] = S. cerevisiae deletion strains, locus YOR136W, strain idh2, active compounds read low
[81] = S. cerevisiae deletion strains, locus YOR144C, strain elg1, active compounds read low
[82] = S. cerevisiae deletion strains, locus YOR184W, strain ser1, active compounds read low
[83] = S. cerevisiae deletion strains, locus YOR316C, strain cot1, active compounds read low
[84] = S. cerevisiae deletion strains, locus YPL055C, strain LGE1, active compounds read low
[85] = S. cerevisiae deletion strains, locus YPL241C, strain CIN2, active compounds read low
[86] = S. cerevisiae deletion strains, locus YPR119W, strain clb2, active compounds read low
[87] = S. cerevisiae deletion strains, locus YPR141C, strain kar3, active compounds read low
[88] = S. cerevisiae deletion strains, locus YPR163C, strain tif3, active compounds read low
[89] = S. cerevisiae deletion strains, locus YPR167C, strain met16, active compounds read low
[90] = S. cerevisiae deletion strains, strain wtn01, active compounds read low
[91] = S. cerevisiae strains, strain wild type, active compounds read low

Measured: normalized growth

CCOP(=S)(OCC)SCCSCC
inactive: [1] 0.992 | [2] 1 | [3] 0.955 | [4] 0.977 | [5] 0.964 | [6] 0.896 | [7] 0.977 | [8] 0.983 | [9] 0.956 | [10] 0.981 | [11] 0.991 | [12] 0.975 | [13] 0.967 | [14] 0.97 | [15] 0.984 | [16] 0.986 | [17] 0.983 | [18] 0.985 | [19] 0.989 | [20] 0.992 | [21] 0.996 | [22] 0.991 | [23] 0.972 | [24] 0.965 | [25] 0.982 | [26] 0.968 | [27] 0.992 | [28] 0.992 | [29] 0.997 | [30] 0.991 | [31] 0.976 | [32] 0.994 | [33] 0.977 | [34] 0.982 | [35] 0.975 | [36] 0.996 | [37] 0.97 | [38] 0.98 | [39] 0.992 | [40] 0.979 | [41] 0.991 | [42] 0.961 | [43] 0.944 | [44] 0.977 | [45] 0.979 | [46] 0.979 | [47] 0.964 | [48] 0.976 | [49] 0.937 | [50] 0.972 | [51] 0.988 | [52] 0.878 | [53] 0.975 | [54] 0.974 | [55] 1.03 | [56] 0.999 | [57] 0.947 | [58] 0.982 | [59] 0.99 | [60] 0.995 | [61] 0.978 | [62] 0.992 | [63] 0.975 | [64] 1.04 | [65] 0.972 | [66] 0.945 | [67] 0.978 | [68] 0.99 | [69] 0.979 | [70] 0.994 | [71] 0.982 | [72] 0.993 | [73] 0.976 | [74] 0.998 | [75] 0.846 | [76] 0.792 | [77] 0.991 | [78] 0.96 | [79] 0.997 | [80] 0.995 | [81] 0.99 | [82] 0.956 | [83] 0.973 | [84] 0.949 | [85] 0.976 | [86] 0.99 | [87] 0.968 | [88] 0.999 | [89] 0.988 | [90] 0.995 | [91] 0.979

CCOP(=S)(OCC)SCSCC
inactive: [1] 1 | [2] 0.979 | [3] 1 | [4] 1 | [5] 0.986 | [6] 0.963 | [7] 1 | [8] 0.998 | [9] 1.01 | [10] 1 | [11] 0.993 | [12] 0.994 | [13] 0.969 | [14] 1.01 | [15] 1 | [16] 1 | [17] 1.01 | [18] 1 | [19] 1 | [20] 1 | [21] 1 | [22] 0.998 | [23] 1 | [24] 0.99 | [25] 1.01 | [26] 0.998 | [27] 0.993 | [28] 1 | [29] 1.01 | [30] 0.997 | [31] 1.01 | [32] 1.01 | [33] 1.01 | [34] 1.06 | [35] 1 | [36] 1.01 | [37] 0.993 | [38] 1 | [39] 1.01 | [40] 1.01 | [41] 1.01 | [42] 1 | [43] 1.01 | [44] 1.01 | [45] 1 | [46] 1 | [47] 1.01 | [48] 0.998 | [49] 1.01 | [50] 1.01 | [51] 1.02 | [52] 0.953 | [53] 0.991 | [54] 0.999 | [55] 1.03 | [56] 1.02 | [57] 0.943 | [58] 1 | [59] 1 | [60] 1.01 | [61] 1 | [62] 1.01 | [63] 0.952 | [64] 1.02 | [65] 0.988 | [66] 1 | [67] 1 | [68] 1 | [69] 1.01 | [70] 1 | [71] 1.02 | [72] 1 | [73] 1.01 | [74] 1.01 | [75] 0.985 | [76] 0.793 | [77] 1 | [78] 0.994 | [79] 1 | [80] 1 | [81] 0.996 | [82] 1.01 | [83] 1 | [84] 0.974 | [85] 0.998 | [86] 0.997 | [87] 1.01 | [88] 1.01 | [89] 1.01 | [90] 1.01 | [91] 1.01
